The list is not random: actives were taken first. Their share in the collection is about 8.9%.
KB-3-1 cytotox: KB-3-1 parental cell cytotoxicity | Potency, µM (highest dose often 46.1 µM), actives largely listed as cytotoxic | KB-3-1 viability, CellTiter-Glo ATP luminescence, 72 h | actives 1.4% (n = 400,000) | AID 1347075; further: potency means the concentration at half of the fitted maximal effect; on the % scale 0 is the no-effect control and ±100 the full control effect; nearly all actives have a fitted effect of over 60% in size
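72 h, 37 °C compound treatment of KB-3-1 parental cells; CellTiter-Glo added, 10 min, luminescence read. Data corrected against DMSO-only plates and normalized before curve fitting.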
SW480 rereplic: induces DNA re-replication in SW480 colon adenocarcinoma cells. AID 624297. Potency, µM (top dose mostly 46.1 µM), without a hit: top-dose re-replication activation, actives largely listed as activators. actives 1.8% (n = 340,000). SW480 DNA re-replication, Hoechst DNA content imaging, 48 h; further: potency means the concentration at half of the fitted maximal effect; % of control where 0% means no effect; nearly all actives have a fitted effect of over 55% in size
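Hoechst fluorescence of nuclei (405 nm excitation, 500-530 nm emission) measured by plate-scanning imager after 48 hr compound exposure at 37 C; re-replication scored as increased number of nuclei with elevated intensity.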
MCF10A rereplic: DNA re-replication induction in MCF 10a cells; MCF 10A DNA re-replication, Hoechst nuclear intensity, 48 h; Potency, µM (series often up to 46.1 µM), inactives show at the top dose activity, positive = re-replication, most hits filed as activators; actives 2.9% (n = 350,000); further: potency means the concentration at half of the fitted maximal effect; % of control where 0% means no effect; nearly all actives have a fitted effect of over 50% in size
DRD3 agonist: activates the human D3 dopamine receptor | P35462 | D3R DiscoveRx beta-arrestin cells, luminescence, 90 min | max activation, % | actives 0.58% (n = 410,000) | AID 652048; in the data active means max activation above about 30%; further: 0% is about no effect
Target sequence (P35462 whole entry, looked up): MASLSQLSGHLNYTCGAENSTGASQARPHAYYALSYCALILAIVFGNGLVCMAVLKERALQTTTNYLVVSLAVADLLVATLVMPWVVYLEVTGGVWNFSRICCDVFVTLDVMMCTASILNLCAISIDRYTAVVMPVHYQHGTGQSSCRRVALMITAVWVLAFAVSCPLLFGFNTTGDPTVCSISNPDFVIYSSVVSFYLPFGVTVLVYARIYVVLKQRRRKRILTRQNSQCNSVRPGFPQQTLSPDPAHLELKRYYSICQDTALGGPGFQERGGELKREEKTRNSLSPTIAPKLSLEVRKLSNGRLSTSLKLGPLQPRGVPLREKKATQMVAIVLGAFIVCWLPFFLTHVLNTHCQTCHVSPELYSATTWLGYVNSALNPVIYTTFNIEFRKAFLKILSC
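Cells at 1500/well, incubated overnight, then treated with pinned compounds (dopamine as control) for 90 min at 37 degrees C. DiscoveRx reagent added for 30 - 60 minutes at room temperature; luminescence read.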
D3 antag: antagonists of human D3 dopamine receptor; max response, negative = inhibition, %; AID 652054; P35462; D3R cells, DiscoveRx beta-arrestin luminescence, antagonist mode; active compounds read low; actives 2.5% (n = 360,000); in the data active means max response below about -50%; inconclusive means no clear call, values can overlap the other calls; further: on the % scale 0 is the no-effect control and ±100 the full control effect
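Cells plated overnight at 1500 cells/well, then exposed to library compounds with dopamine controls for 90 minutes at 37 degrees C. DiscoveRx reagent added for 30–60 minutes at room temperature; luminescence read, quantitative HTS format.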
KB-V1 cytotox: KB-V1 MDR subline cytotoxicity; actives 3.4% (n = 400,000); Potency, µM (doses to about 46.1 µM), actives largely listed as cytotoxic; AID 1347076; KB-V1 MDR cells viability, CellTiter-Glo, 72 h; further: potency means the concentration at half of the fitted maximal effect; on the % scale 0 is the no-effect control and ±100 the full control effect; nearly all actives have a fitted effect of over 60% in size
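Following 72 h at 37 degrees C with compound, KB-V1 cell viability was read by CellTiter-Glo luminescence, medium being phenol-red-free DMEM plus 10% FBS; concentration-response parameters came from normalized, curve-fitted qHTS data.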
* = called active by the depositor; ! = not confirmed by another sample. Unless noted, the call rests on the fitted dose curve; in most records, active means well fitted curve in the direction sought with a large enough effect; inconclusive means small, poorly fitted or top-dose-only effect, or another doubt; inactive means no such curve, though single readings can be large; an effect the other way counts as inactive or inconclusive.

How did CCc1ccc(-c2nc3cc(NC(=O)c4ccc(F)cc4)ccc3o2)cc1 do in these assays?
KB-3-1 cytotox: inactive; DRD3 agonist: -8; KB-V1 cytotox: inactive

How did CCc1cc(=O)oc2c(C)c(OS(C)(=O)=O)ccc12 do in these assays?
KB-3-1 cytotox: inactive; SW480 rereplic: -3%; MCF10A rereplic: -5%; DRD3 agonist: -5; D3 antag: 6; KB-V1 cytotox: 4.1µM*

What do the screens show for `O=S(=O)(c1ccc(Cl)cc1)c1nc(-c2ccccc2Br)oc1N1CCOCC1`?
KB-3-1 cytotox: inactive; DRD3 agonist: -21; KB-V1 cytotox: inconclusive

How did Cc1nn(-c2ccccc2)c(OC(=O)c2ccc(F)cc2)c1S(=O)(=O)c1ccccc1 do in these assays?
KB-3-1 cytotox: inactive; DRD3 agonist: 2; KB-V1 cytotox: inconclusive

Results for CCOc1ccc(C(=O)Nc2ccc(-c3cc4ccccc4oc3=O)cc2)cc1Br ?
KB-3-1 cytotox: inactive; DRD3 agonist: -2; KB-V1 cytotox: inactive

How did COc1ccc(C(CNC(=O)COc2cccc(C(F)(F)F)c2)N2CCCC2)cc1 (configuration not stated) do in these assays?
KB-3-1 cytotox: inactive; SW480 rereplic: -19%; MCF10A rereplic: 3%; DRD3 agonist: -26; D3 antag: -107*; KB-V1 cytotox: inactive

Results for COc1ccc(NC(=S)NNC(=O)C2CC2c2ccc(C)cc2)cc1 (configuration not stated) ?
KB-3-1 cytotox: inactive; SW480 rereplic: 18µM*; MCF10A rereplic: inconclusive; DRD3 agonist: -1; D3 antag: -24; KB-V1 cytotox: inactive

How did COc1ccccc1-c1noc(CCC(=O)Nc2cc(C(F)(F)F)ccc2Cl)n1 do in these assays?
KB-3-1 cytotox: inconclusive; SW480 rereplic: -1%; MCF10A rereplic: 1%; DRD3 agonist: 30*; D3 antag: -10; KB-V1 cytotox: inactive

Results for COc1cc([N+](=O)[O-])cc(/C=N/NC(=O)Cn2cncn2)c1O ?
KB-3-1 cytotox: inconclusive; SW480 rereplic: -2%; MCF10A rereplic: 16µM*; DRD3 agonist: -26; D3 antag: -76*; KB-V1 cytotox: inconclusive

How did O=C(Nc1cc(Cl)ccc1O)c1snnc1-c1ccccc1 do in these assays?
KB-3-1 cytotox: 18µM*; SW480 rereplic: 1%; MCF10A rereplic: inconclusive; DRD3 agonist: 3; D3 antag: 28; KB-V1 cytotox: 8.2µM*

What do the screens show for `COc1ccc(Cl)cc1NC(=O)CSc1nc2c(oc3ccccc32)c(=O)n1Cc1ccco1`?
KB-3-1 cytotox: inactive; DRD3 agonist: -7; KB-V1 cytotox: inactive

How did COc1ccc(C(=O)N(C)CC2CCN(CCc3cccc(C(F)(F)F)c3)CC2)cc1C do in these assays?
KB-3-1 cytotox: inactive; SW480 rereplic: inconclusive; MCF10A rereplic: inconclusive; DRD3 agonist: -27; D3 antag: -77*; KB-V1 cytotox: inactive

How did COc1cc(/C=N/NC(=O)CSc2ccccn2)ccc1O do in these assays?
KB-3-1 cytotox: inactive; SW480 rereplic: -7%; MCF10A rereplic: -2%; DRD3 agonist: -11; D3 antag: 8; KB-V1 cytotox: inactive

How did O=C(NCc1cccs1)c1ccc2ccccc2n1 do in these assays?
KB-3-1 cytotox: inactive; SW480 rereplic: -8%; MCF10A rereplic: -3%; DRD3 agonist: 7; D3 antag: 0; KB-V1 cytotox: inactive

Results for CC(=O)OCC(=O)[C@@]12OC3(CCCC3)O[C@@H]1C[C@H]1[C@@H]3CCC4=CC(=O)C=C[C@]4(C)[C@@]3(F)[C@@H](O)C[C@@]12C ?
KB-3-1 cytotox: inactive; SW480 rereplic: 0.26µM*!; MCF10A rereplic: inconclusive; DRD3 agonist: -6; D3 antag: 6; KB-V1 cytotox: inactive

What do the screens show for `COc1ccc(C2CC(c3ccc(Cl)cc3)Nc3nc(NC(=O)c4ccco4)nn32)cc1` (configuration not stated)?
KB-3-1 cytotox: inactive; SW480 rereplic: 3%; MCF10A rereplic: inconclusive; DRD3 agonist: 2; D3 antag: -7; KB-V1 cytotox: inactive

Results for CC(C)Oc1ccccc1-c1nc(SCC(=O)c2ccc(F)cc2)n[nH]1 ?
KB-3-1 cytotox: inactive; DRD3 agonist: -14; KB-V1 cytotox: inactive

Results for CC1CC(=O)N(CC(=O)Nc2ccc(OC(F)(F)F)cc2)c2ccccc2S1 (configuration not stated) ?
KB-3-1 cytotox: inactive; DRD3 agonist: -3; KB-V1 cytotox: inconclusive

How did COc1c([N+](=O)[O-])ccc(N)c1N do in these assays?
KB-3-1 cytotox: inactive; KB-V1 cytotox: inactive

How did O=S(=O)(N/N=C\c1ccc(-c2ccccc2Cl)o1)c1ccccc1 do in these assays?
KB-3-1 cytotox: inactive; SW480 rereplic: inconclusive; MCF10A rereplic: inconclusive; DRD3 agonist: 2; D3 antag: -52*; KB-V1 cytotox: inactive

What do the screens show for `CCn1c(=O)cc(SCC(=O)Nc2ccc3c(c2)OCO3)c2ccccc21`?
KB-3-1 cytotox: inactive; SW480 rereplic: -10%; MCF10A rereplic: -4%; DRD3 agonist: 11; D3 antag: 8; KB-V1 cytotox: 16µM*

How did Cc1ccc2nc(SCC(=O)c3ccc(Cl)s3)[nH]c2c1 do in these assays?
KB-3-1 cytotox: inactive; SW480 rereplic: -6%; MCF10A rereplic: -3%; DRD3 agonist: -10; D3 antag: -10; KB-V1 cytotox: 13µM*

Results for CCc1ccc(NC(=O)C2CCN(S(=O)(=O)c3ccc4[nH]c5c(c4c3)CCCCC5)CC2)cc1 ?
KB-3-1 cytotox: inconclusive; DRD3 agonist: 11; KB-V1 cytotox: inactive

How did Cc1ccc(OCC(O)CN2CCN(Cc3ccc4c(c3)OCO4)CC2)c(C)c1 (configuration not stated) do in these assays?
KB-3-1 cytotox: inactive; SW480 rereplic: inconclusive; MCF10A rereplic: inconclusive; DRD3 agonist: -11; D3 antag: -60*; KB-V1 cytotox: inactive

How did O=c1cc(-c2ccco2)oc2c1ccc1ccccc12 do in these assays?
KB-3-1 cytotox: inactive; SW480 rereplic: 1%; MCF10A rereplic: 9%; DRD3 agonist: -5; D3 antag: 4; KB-V1 cytotox: inactive

What do the screens show for `Cc1cc2oc(C(=O)N(Cc3ccccc3)C3CCS(=O)(=O)C3)cc(=O)c2cc1C` (configuration not stated)?
KB-3-1 cytotox: inactive; DRD3 agonist: 6; KB-V1 cytotox: inactive

What do the screens show for `S=C1SCN(Cc2ccccc2)CN1Cc1ccccc1`?
KB-3-1 cytotox: inactive; SW480 rereplic: inconclusive; MCF10A rereplic: 33µM*; DRD3 agonist: -1; D3 antag: 17; KB-V1 cytotox: inactive
